{
  "source": "PubChem BioAssay (NCATS)",
  "note": "Results filed as inconclusive are left out. Where a call stands in place of a potency, no number is given. Active and inactive are the calls of the source. Calls come from the whole dose curve; as a rule, active = well fitted inhibition curve with a large enough effect; inconclusive = small, poorly fitted or top-dose-only effect; inactive = no such curve, though single readings can be large or run the other way. Where a SMILES comes first, the peptide text is derived from it. [ ]: non-standard residue; d: D form. Ala(indol-2-yl) = N[C@@H](Cc1cc2ccccc2[nH]1)C(=O)O; Aib = CC(C)(N)C(=O)O",
  "data": [
    {"experiment": "P-glycoprotein substrates identified in KB-3-1 adenocarcinoma cell line, qHTS therapeutic library screen (AID 1346986); note: nearly all actives have a fitted effect of over 60% in size", "details": "KB-3-1 parental cells viability, CellTiter-Glo, 72 h; series mostly up to 93.4 µM", "how_it_was_run": "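Compounds were tested in dose-response against KB-3-1 and KB-8-5-11 cells at 37 degree C for 72 h, and viability was measured by luminescence. AC50 values came from curve fitting with class-based activity calls.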", "values": [
      {"smiles": "C[N@@+]1(CC2CC2)CC[C@]23c4c5ccc(O)c4O[C@H]2C(=O)CC[C@@]3(O)[C@H]1C5", "Potency": "inactive"},
      {"smiles": "COc1ccc2c3c([nH]c2c1)C(C=C(C)C)N1C(=O)C2CCCN2C(=O)C1C3", "note": "(stereo unspecified)", "Potency": "inactive"},
      {"smiles": "CC(C)(NC(=O)[C@@H](N)Cc1ccc(O)cc1)C(=O)N[C@@H](Cc1cc2ccccc2[nH]1)C(=O)N[C@@H](Cc1ccccc1)C(=O)O", "note": "(H-Y[Aib][Ala(indol-2-yl)]F-OH)", "outcome": "inactive [at 9.29 µM]"},
      {"smiles": "C=C(CO)C(=O)O[C@H]1CC(=C)[C@@H]2C[C@H](O)C(=C)[C@@H]2[C@H]2OC(=O)C(=C)[C@@H]21", "Potency": "inactive"},
      {"smiles": "CC1CCCC(=O)CCC/C=C/c2cc(O)cc(O)c2C(=O)O1", "note": "(stereo unspecified)", "Potency": "inactive"},
      {"smiles": "C[C@H]1O[C@@H](n2cnc3c(N)ncnc32)C[C@@H]1O", "Potency": "inactive"}
    ]}
  ]
}
